Assay results taken from PubChem BioAssay AID1259389 (Center for Chemical Genomics, University of Michigan, 2018).
Out of some 100,000 compounds screened, about 620 (0.62%) were called active. The calls were made as follows: active = z-score of 3 or more in at least 2 runs; inactive = the rest. Shown is part of a subset that was picked to be rich in actives.

Assay: TAR RNA-Tat peptide displacers, HIV-1, primary screen, biochemical, FRET, FAM/TAMRA-labeled Tat (AID 1259389)
Conditions: HIV-1 TAR RNA, Tat peptide displacement FRET; hits give high values
With `COc1cc(Br)c(CCn2c(=O)[nH]c(=O)c3sc(N)nc32)cc1OC` the z-score was 28.5 (active).
For `Cc1ccc(S(=O)(=O)Nc2ccc3c(c2)oc(=O)n3C)cc1`, the z-score was 1.19 (inactive).
With `CCc1nc2nc(CSc3nc4ccc(NC(=O)c5ccco5)cc4s3)cc(=O)n2[nH]1` the z-score was 4.94 (active).
In the case of `CCCN1C(=O)c2cc3sccc3n2CC1(C)C(=O)NC1CCC(C)CC1` (stereo unspecified), the z-score is reported as 1.88 (inactive).
In the case of `CCNC(=O)C1=CC(c2cccs2)=NS(=O)(=O)N1C`, the z-score is reported as 1.38 (inactive).
For `Cc1ccc2occ(C3Nc4cc(C)c(C)cc4NC4=C3C(=O)CC(C)(C)C4)c(=O)c2c1` (stereo unspecified), the z-score was 0.26 (inactive).
With `CCc1ccc(C2CC(=O)Nc3c2c(C)nn3-c2nc3ccccc3[nH]2)s1` (stereo unspecified) the z-score was 1.63 (inactive).
With `O=C(NC1CCCCC1)c1ccc(CNc2c(N3CCCC3)c(=O)c2=O)cc1` the z-score was 2.73 (inactive).
With `CCCCN(C)S(=O)(=O)c1cc(-c2cc(C)no2)ccc1CC` the z-score was 2.74 (inactive).
With `COc1ccc(N2C(=O)C3CCCN3C2c2cccc(OC)c2)cc1` (stereo unspecified) the z-score was -0.15 (inactive).
For `C=CCc1ccccc1OCc1cc(=O)n2nc(-c3ccc(OC)cc3)sc2n1`, the z-score was -1.28 (inactive).
For `COc1cc(C2CC(=O)N3CN(c4ccccc4)CSC3=C2C#N)ccc1O` (stereo unspecified), the z-score was 31.5 (active).
For `Cc1c(C(=O)N2CCOCC2)oc2c1-c1nn(CC(=O)NC3CCCc4ccccc43)cc1CC2` (stereo unspecified), the z-score was 3.05 (inactive).
For `O=C(Nc1nccs1)c1cc(-c2ccc(Cl)cc2)on1`, the z-score was 15.3 (inactive).
For `CC(=O)N1N=C(c2cc(C3CC3)nc3ccccc23)OC1c1ccc(F)cc1` (stereo unspecified), the z-score was 21.6 (active).
For `CCCCn1c(=O)[nH]c(=O)c2sc(N)nc21`, the z-score was 0.78 (inactive).
With `Cc1nc2nc(N3C(=O)CCC3=O)[nH]n2c(=O)c1C` the z-score was 0.34 (inactive).
For `CCCS(=O)(=O)Nc1cccc(-c2ccc(S(=O)(=O)CC)nn2)c1`, the z-score was -0.4 (inactive).
With `CC(C)CNc1oc(-c2ccc(S(=O)(=O)N3CCc4ccccc4C3)cc2)nc1C#N` the z-score was 0.36 (inactive).
For `COC(=O)c1cccc(N2C(=O)C3C4C=CC(CC4)C3C2=O)c1` (stereo unspecified), the z-score was -0.18 (inactive).
In the case of `COC(=O)c1ccc2c(=O)n3nc(Nc4ccc(F)c(F)c4)sc3nc2c1`, the z-score is reported as -0.18 (inactive).
With `Cc1nn2c(=O)cc(CSc3nnc(COc4ccccc4C)n3C)nc2s1` the z-score was -1.46 (inactive).
With `O=C(c1ccccc1)c1ccc2nc(NCCCO)c3nncn3c2c1` the z-score was -1.78 (inactive).
For `Cc1ccc(Nc2ncnc3c2cnn3C)c(C)c1`, the z-score was 0.03 (inactive).
For `COc1cccc(C2Nc3cccc4cccc(c34)N2)c1OC`, the z-score was 3.46 (inactive).
For `COCCNc1c(-c2ccc(Cl)cc2)c(=O)c1=O`, the z-score was 0.52 (inactive).
For `COc1cc(C2CC(=O)N3CN(c4ccc(Br)cc4)CSC3=C2C#N)ccc1O` (stereo unspecified), the z-score was 24.7 (active).
With `O=C(C1CCN(S(=O)(=O)c2ccc3[nH]c(=O)ccc3c2)CC1)N1CCCC1` the z-score was 0.85 (inactive).
In the case of `Cc1c(C(=O)N2CCC(C)CC2)c(S(=O)(=O)N2CCN(C3CCCCC3)CC2)c(C)n1C`, the z-score is reported as 1.14 (inactive).
With `Cc1n[nH]c(C)c1Nc1nc(-c2ccc(O)c(O)c2)cs1` the z-score was 28.7 (active).
For `CC(C)NC(=O)NCCn1cnc2cc(C(=O)N(C)C)ccc21`, the z-score was -0.27 (inactive).
With `CCOc1ccc(/C=C/c2nc(C#N)c(N3CCNCC3)o2)cc1` the z-score was 0.65 (inactive).
In the case of `CCCC(=O)Nc1ccc2nc(SCc3cc(=O)n4nc(C)sc4n3)sc2c1`, the z-score is reported as 0.47 (inactive).
With `Cc1nnc(NC(=O)CN2C(=O)c3cccnc3Sc3ccccc32)s1` the z-score was 1.32 (inactive).
In the case of `Cc1cccc(-n2nc(C)c3c(C)cc(=O)oc32)c1`, the z-score is reported as -1.35 (inactive).
With `CCc1c(CN2CCN(Cc3ccccc3)CC2)csc1C` the z-score was 1.69 (inactive).
In the case of `CCCC1CNc2cc(C)ccc2O1` (stereo unspecified), the z-score is reported as 2.06 (inactive).
With `CCCOC(=O)C1=C(C)Nc2nnnn2C1c1cc(Br)ccc1OC` (stereo unspecified) the z-score was -6.75 (inactive).
For `COC(=O)c1ccc([C@@H]2Nc3ccc(F)cc3[C@@H]3C=CC[C@@H]32)cc1`, the z-score was 1.86 (inactive).
With `COc1ccccc1N1CCN(Cc2cc(=O)n3nc(C4CCCCC4)sc3n2)CC1` the z-score was 0.09 (inactive).
With `Cc1ccc(-c2nc(CSCC(=O)NC3CC3)no2)cc1` the z-score was 0.42 (inactive).
In the case of `Cc1ccc(-c2nnc3sc(-c4ccccn4)nn23)cc1`, the z-score is reported as 1.2 (inactive).
In the case of `CC1CCCN(C(=O)Cn2c(=O)oc3cc(S(=O)(=O)N4CCCCC4C)ccc32)C1` (stereo unspecified), the z-score is reported as 1.86 (inactive).
With `Cc1ccc(C)c(N2CCN(c3ncnc4sc(C(=O)O)c(C)c34)CC2)c1` the z-score was 4.41 (active).
For `CCOc1ccccc1NS(=O)(=O)c1cc2c3c(c1)C(C)C(=O)N3CCC2` (stereo unspecified), the z-score was 2.12 (inactive).
In the case of `COc1ccc(-c2nn3c(-c4ccccc4)nnc3s2)cc1OC`, the z-score is reported as 21 (active).
In the case of `O=c1c(N2CCN(C/C=C/c3ccccc3)CC2)csc2ccc(Cl)cc12`, the z-score is reported as -2.75 (inactive).
For `COc1cc(C)c(S(=O)(=O)N2CCc3cc4cc(C)ccc4nc32)cc1C`, the z-score was -1.52 (inactive).
For `CC(=O)N1N=C(c2cc(C3CC3)nc3ccccc23)OC1c1ccc([N+](=O)[O-])s1` (stereo unspecified), the z-score was 2.1 (inactive).
For `O=C(O)c1[nH]c2ccccc2c1-n1cccc1`, the z-score was 13.1 (active).
For `CC1=C(C(=O)OCc2ccccc2)C(c2ccc(O)cc2)C2=C(CC(C)(C)CC2=O)N1` (stereo unspecified), the z-score was 1.82 (inactive).
For `CCc1ccc(S(=O)(=O)Nc2cccc(-c3ccc(S(C)(=O)=O)nn3)c2)s1`, the z-score was -0.88 (inactive).
For `Cc1ccc2nc(Nc3ncc4c(n3)CC(C)(C)CC4=O)nc(C)c2c1`, the z-score was 1.31 (inactive).
In the case of `C=CCSc1ncc(Cl)c(C(=O)Nc2c(C(=O)Nc3ccc(OC)cc3)oc3ccccc23)n1`, the z-score is reported as 1.45 (inactive).
In the case of `O=C(Nc1nc2nc(-c3ccccc3)cc(=O)n2[nH]1)C1CCCCC1`, the z-score is reported as 0.88 (inactive).
With `CCCS(=O)(=O)Nc1cccc(-c2cn3ccsc3n2)c1` the z-score was 15.9 (active).
In the case of `O=C(O)C1Nc2ccc(Cl)cc2C2C=CCC12` (stereo unspecified), the z-score is reported as 42 (active).
In the case of `O=C(CSCc1cnn(-c2ccccc2)c1-n1cccc1)Nc1ccccc1F`, the z-score is reported as 1.3 (inactive).
For `CCOC(=O)c1sc(=S)n2c1[nH]c(=O)c1ccc(C(=O)OC)cc12`, the z-score was 3.58 (inactive).
In the case of `Cc1cccc(C(=O)OCc2cc(=O)n3nc(C)sc3n2)c1`, the z-score is reported as -0.36 (inactive).
With `O=S(=O)(c1ccc(Cl)cc1)N(Cc1nc(-c2ccccc2)no1)C1CCCCC1` the z-score was -0.39 (inactive).
